A short description of this experiment: Activators of T cell receptors: Hit Validation.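 Further: cytokine measured is secreted IL-2.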 Summed up:
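Primary human leukocytes incubated 48 hr with anti-CD3 beads plus compound, without co-stimulation. Secreted IL-2 quantified by HTRF (europium cryptate donor, d2 acceptor, 665 nm emission).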

The results in this text go back to PubChem BioAssay AID624298 (National Center for Advancing Translational Sciences (NCATS), 2012).

Results filed as inconclusive are left out. Entries that show only a call come without a potency. Active and inactive are the calls of the source. The call rests on the fitted dose curve; in most records, active means well fitted activation curve with a large enough effect; inconclusive means small, poorly fitted or top-dose-only effect; inactive means no such curve, though single readings can be large or run the other way.
Potency means the concentration at half of the fitted maximal effect.

For `Cc1cc(C)c(-c2csc(NC(=O)C3=NN(c4ccccc4)C(=O)CC3)n2)c(C)c1`, the Potency entry is “inactive”. `Cc1[nH]c2ccccc2c1C(=O)COc1ccccc1F`: the Potency entry is “inactive”. To `O=S(=O)(c1ccc(=S)[nH]c1)N1CCCCCC1` belongs “inactive”; to `O=C1N=C(O)CN1/N=C/c1ccc(-c2ccc([N+](=O)[O-])cc2)o1`, “inactive”; to `Cc1ccc(NC(=O)C2CC(=O)N(Cc3ccco3)C2)cc1` (stereo unspecified), “inactive”. To `CCOC(=O)C1CCN(C(=O)c2cccc(S(=O)(=O)N3CCc4ccccc43)c2)CC1` belongs “inactive”. To `CCN(CC(=O)Nc1ccccc1C(F)(F)F)C(=O)c1ccccc1Sc1ccccc1C#N` belongs “inactive”; to `CCOc1ccc(/C=N/NC(=O)c2ccc(O)cc2)cc1CN1CC2CC(C1)c1cccc(=O)n1C2` (stereo unspecified), “inactive”. Take `O=C(CCOc1ccccc1)Nc1ccc(S(=O)(=O)Nc2ncccn2)cc1`: the Potency result was “inactive”.

Regarding `CCN(CC)S(=O)(=O)c1ccc(N2CCN(C)CC2)c(NC(=O)CN2C(=O)NC3(CCCCC3)C2=O)c1`, the Potency result is “inactive”.

As to `S=c1[nH]nc(-c2cccnc2)n1C1CCCCC1`, the Potency result is “inactive”. As to `Cc1onc(-c2c(F)cccc2Cl)c1C(=O)Nc1sc2c(c1C(N)=O)CCC2`, the Potency entry is “inactive”. The entry for `COc1cc2c(cc1O)CCN(C(=O)CSc1nncn1C)[C@@H]2C` is “inactive”; for `COc1cccc(-n2c(SCC(=O)NC3CCS(=O)(=O)C3)nc3ccccc3c2=O)c1` (stereo unspecified) it is “inactive”. To `CCOC(=O)c1c(C)[nH]c(C(=O)OCC(=O)Nc2ccccc2)c1C` belongs “inactive”; to `Cn1c(=O)c2c(ncn2CC(O)CO)n(C)c1=O` (stereo unspecified), “inactive”. To `CCN(CC)c1ccc(S(=O)(=O)N2CCOCC2)cc1NC(=O)COC(=O)/C=C/c1ccccc1` belongs “inactive”; to `CCC(=C/c1sc2ccc3ccccc3c2[n+]1C)/C=C1\Sc2ccc3ccccc3c2N1C`, 9.96 µM (active); to `CN(CC(=O)Nc1ccc(N2CCOCC2)cc1)C(=O)c1ccc(CS(C)(=O)=O)cc1`, “inactive”. Regarding `CN(C)S(=O)(=O)c1ccc2oc(SCC(=O)c3c(N)n(C4CC4)c(=O)[nH]c3=O)nc2c1`, the Potency result was “inactive”.

Turning to `CC(=O)NS(=O)(=O)c1ccc(NC(=S)NC(=O)COc2ccccc2C)cc1`, the Potency was 14.1 µM (active). The entry for `COc1ccccc1CC(=O)NNC(=O)CN(C)S(=O)(=O)c1ccc(Cl)cc1` is “inactive”. The figure for `CCN(CC)c1ccc2nc3ccccc3[n+](CC)c2c1` is 4.99 µM (active); for `CN(C)CCC[C@]1(c2ccc(F)cc2)OCc2cc(C#N)ccc21` it is “inactive”. For the compound `CCOc1ccc(-c2nnc(-c3snc(-c4ccc(F)cc4)c3N=CN(C)C)o2)cc1`, the Potency entry was “inactive”. To `CC(C)NC(=O)CCCn1c(=S)[nH]c2cc3c(cc2c1=O)OCO3` belongs “inactive”.

Regarding `CCN1CNC(=S)N(Cc2ccccc2)C1`, the Potency result was “inactive”. The entry for `O=C(CCCN1CCC(C(=O)c2ccc(F)cc2)CC1)c1ccc(F)cc1` is “inactive”. The entry for `Cc1nn(Cc2ccccc2)c(C)c1C(=O)N1CCN(S(=O)(=O)/C=C/c2ccccc2)CC1` is “inactive”; for `CCCc1nc2ccccc2c(=O)n1CCc1ccccc1` it is “inactive”; for `CCC(=O)N1CCN(c2ccc(NC(=O)c3ccc([N+](=O)[O-])o3)cc2)CC1` it is “inactive”. To `COc1ccccc1C(=O)NCCC(=O)N1CCN(S(=O)(=O)c2cccc(Cl)c2)CC1` belongs “inactive”. For the compound `CC(=O)Nc1ccc(C(=O)OCC(=O)N(c2ccccc2)C2CCS(=O)(=O)C2)cc1` (stereo unspecified), the Potency result is “inactive”. As for `Cn1nc(C(F)(F)F)cc1-c1ccc(S(N)(=O)=O)s1`, the Potency entry was “inactive”. To `CC(C)(C)CC(=O)N1CCN(c2ccc(S(=O)(=O)N3CCOCC3)cc2[N+](=O)[O-])CC1` belongs “inactive”; to `COc1cc(/C=C/C(=O)O)cc(OC)c1OC`, “inactive”; to `O=C(O)c1ccc(OS(=O)(=O)c2cccc(C(F)(F)F)c2)cc1`, “inactive”.

Consider `O=C(Cn1ncc(Cl)c(Cl)c1=O)NCC1CCCCC1`, for which the Potency result is “inactive”.

In the case of `COc1ccc(CN2CCN(C(=O)c3cc(C4CC4)nn3-c3ccccc3)CC2)cc1F`, the Potency result was “inactive”. To `CCOC(=O)c1sc(NC(=O)C2CC(=O)N(c3ccc4c(c3)OCCO4)C2)nc1C` (stereo unspecified) belongs “inactive”; to `N#Cc1ccccc1Sc1ccccc1C(=O)OCC(=O)NC12CC3CC(CC(C3)C1)C2`, “inactive”. For the compound `O=C(Cc1cccs1)Nc1ccc(F)c(S(=O)(=O)N2CCOCC2)c1`, the Potency result was “inactive”. The entry for `Cc1ccc(NC(=S)c2ccc(N(C)C)cc2)cc1` is “inactive”; for `CC1CCN(CCNC(=O)C2CCN(S(=O)(=O)c3cccc4nsnc34)CC2)CC1` it is “inactive”. Take `N#Cc1ccc(CN2CCN(C(=O)c3cc(Cl)c4c(c3)OCCO4)CC2)cc1`: the Potency entry was “inactive”.

With `CCOc1ccc(C(=O)N(CN2CCCC2=O)c2cccc(Cl)c2)cc1`, the Potency result is “inactive”.

Regarding `Cc1ccc(NC(=O)CN(C)C(=O)COC(=O)c2nccnc2N)cc1`, the Potency result is “inactive”. As to `CCn1nnnc1NC(=O)c1ccc2ccccc2c1`, the Potency result was “inactive”. To `CN(C)c1ccc(NC(=O)COC(=O)CNC(=O)c2cccs2)cc1` belongs “inactive”; to `COc1ccc(CN(C)C(C)C(=O)N(C)CC(=O)Nc2ccc(C)cc2)cc1F` (stereo unspecified), “inactive”; to `COc1ccccc1CNC(=O)CSc1ccc(Br)cc1`, “inactive”.

Take `O=C(c1cc(-c2ccc(F)cc2)nc2ccccc12)N1CCN(C2CCS(=O)(=O)C2)CC1` (stereo unspecified): the Potency result is “inactive”. To `O=C(COC(=O)/C=C/c1cccc(Br)c1)Nc1cccc(S(=O)(=O)NC2=NCCC2)c1` belongs “inactive”; to `COc1ccc(Cl)cc1NC(=O)CN(C)C(=O)c1cn2ccccc2n1`, “inactive”. As to `C=C(C)C(=O)OCC(C)C`, the Potency result is “inactive”. The entry for `COc1ccc(-n2c(=O)[nH]cc(C(=O)Nc3ccc4c(c3)OCO4)c2=O)cc1OC` is “inactive”; for `O=C1N/C(=C/c2cccs2)C(=O)N1Cc1ccc(Br)cc1` it is “inactive”; for `O=C(OCc1cc(=O)n2cc(Br)ccc2n1)C1COc2ccccc2O1` (stereo unspecified) it is “inactive”. The entry for `CC(C)CSc1nc2c(c(=O)[nH]c(=O)n2C)n1CC(O)COc1cccc2ccccc12` (stereo unspecified) is “inactive”; for `CC1CCCN(S(=O)(=O)c2ccc(NC(=O)C3CCN(C(=O)C(C)(C)C)CC3)cc2)C1` (stereo unspecified) it is “inactive”.

For `COc1cc(N)c(Cl)cc1C(=O)N[C@H]1CCN(CCCOc2ccc(F)cc2)C[C@H]1OC`, the Potency entry is “inactive”.
